Consider 40 molecules from PubChem BioAssay (NCATS).

Each structure is given as a SMILES string. Results filed as inconclusive are left out. A call without a number means that no potency is given here. Calls of active or inactive are those of the source. Calls follow the shape of the dose curve; as a rule, active = well fitted inhibition curve with a large enough effect; inconclusive = small, poorly fitted or top-dose-only effect; inactive = flat fitted curve, though single readings scatter.
Potency is read from the fitted curve at half-maximal effect.

The nature of the assay: High Content Imaging Cell-Based qHTS for Inhibitors of the mTORC1 Signaling Pathway in MEF (Tsc2-/-, p53-/-) Cells (AID 2666).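 Also: percent of cells scored positive for phospho-rpS6 Ser235/236 immunostaining by imaging.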 The note with it: series mostly up to 38.3 µM. From the text: NIH Molecular Libraries Probe Production Centers Network [MLPCN]
NIH Chemical Genomics Center [NCGC]
Assay Submitter (PI): Blenis, John; Hoffman, Greg; Harvard University
NCGC Assay Overview: Thee mammalian target of rapamycin (mTOR) is an intracellular serine/threonine kinase Aberrant regulation of mTOR signaling plays a causative role in a number of human diseases, including cancer, benign tumors such as lymphangioleiomyomatosis (LAM) and Tuberous Sclerosis Complex (TSC), and metabolic diseases such as diabetes and obesity. This project aims to identify inhibitors of ribosomal protein S6 (rpS6) phosphorylation. The phosphorylation of rpS6 is a key event downstream of mTOR activation. The assay uses a phospho-specific antibody of phospho-rpS6 to detect inhibitors of mTOR activation. Mutations in the Tsc1 and Tsc2 genes are the underlying genetic lesions responsible for TSC, causing constitutive activation of the mTORC1 pathway and leading to profound effects on cell metabolism. Aberrant metabolism in cancer has recently received significant attention as a target to develop therapeutic agents in the treatment of cancer1. As Tsc2-/- cells have lost the ability to respond to energy and growth factor deprivation, these cells are unable to properly down regulate cellular biosynthetic processes in response to metabolic stress, and are thus extremely sensitive to glucose deprivation-induced death.2 A central goal of this project is to explore the unique cell survival and metabolic properties of cells with Tsc1 or Tsc2 by screening for compounds that selectively target the Tsc2-/- MEFs by screening both Tsc2-/- and WT MEF cell lines. We hope to better understand these aspects of TSC physiology in order to exploit them for therapeutic benefit.
NCGC IN Cell Assay Protocol:
For quantitative high throughput analysis of mTORC1 signaling, we developed a cell-based assay for immuno-fluorescence based detection of rpS6 phosphorylation on the Acumen Explorer that will be used a platform for the primary small molecule screen. Mouse embryonic fibroblasts (MEFs) are cultured in 1536-well plates using DMEM + 10% FBS. Twenty-four hrs after plating, test compounds (solubilized in DMSO) are delivered and incubated with the cells for 24 hrs at 37 degree Celsius. Following the incubation, media with compound is aspirated and the cells are fixed in 4% paraformaldehyde (PFA) containing PBS + 0.2% TX-100. Next, PFA is aspirated, cells are washed two times with PBS plus 0.2% TX-100 and the cells are blocked for 1 hr at room temperature (blocking buffer: LiCOR Blocking Buffer plus 0.2% TX-100). This is followed by aspiration and staining with Alexa-488 conjugated-phospho-rpS6 Ser235/236 antibody for 2 hours at room temperature (Cell Signaling Technology # 4803, 1:50 dilution in blocking buffer). Cells are washed two times with PBS plus 0.2% TX-100, and stained with 10 uM propidium iodide (PI) for 20-25 minutes for cell number measurement (1:500 dilution of Hoescht staining is also added for IN Cell imaging). Active wells which are selected (based on Acumen results) are imaged on the IN Cell 1000 (GE Healthcare) using the D360/40X and HQ480/40X excitation filters for the Hoechst and Alexa-488 cytoplasmic stains, respectively. The fluorescence emission filters used were HQ460/40M and HQ535/50M for the Hoechst and Alexa-488 cytoplasmic stains, respectively. The normalized phospho-S6 staining is calculated as the ratio of […] for the single concentration rapamycin control ([…] nM) and DMSO columns. […] Inhibition of the pathway is defined based on the normalized phospho-S6 intensity in rapamycin treated cells. Each treatment is reported as the % positive cells in the well, where thresholds are defined by selecting wells with the highest and lowest signal and differentiating between the % non-active and % active populations. […]
In general terms: In qHTS, concentration-response curves come from the screen itself.
Regarding `COc1ccc(NC(=O)c2ccc(-c3ccc(-c4noc(C)n4)cc3C)cc2)cc1N1CCN(C)CC1`, the Potency was 16.5 µM (active).

In the case of `CCCCCCCCCC(=O)NC(CN1CCOCC1)[C@H](O)c1ccccc1` (stereo not given in full), the Potency result is “inactive”.

As for `Cc1cc(Cn2cnc3c2C[C@@H](C(=O)O)N(C(=O)C(c2ccccc2)c2ccccc2)C3)ccc1N`, the Potency entry was “inactive”.

As for `COc1cc2c(CCNC(C)=O)c[nH]c2cc1O`, the Potency result was “inactive”.

Consider `CC(C)(C)NCC(O)COc1cccc2[nH]c(=O)[nH]c12` (stereo not given), for which the Potency result is “inactive”.

Consider `O=C1OC(=O)C2C3CCC(O3)C12` (stereo not given), for which the Potency entry was “inactive”.

In the case of `O=C(O)Cc1ccc(O)c(O)c1`, the Potency entry was “inactive”.

In the case of `CCN(CC)CCCCCCCCOC(=O)c1cc(OC)c(OC)c(OC)c1`, the Potency entry was “inactive”.

On to `NCCCNCCCCNCCCN`, for which the Potency result is “inactive”.

Take `CCCn1c(=O)c(C)cn2nc(N)nc12`: the Potency result is “inactive”.

With `C[C@H]1CC2C3CCC4=CC(=O)C=C[C@]4(C)[C@@]3(Cl)[C@@H](O)C[C@]2(C)[C@@]1(O)C(=O)CO` (stereo not given in full), the Potency result is “inactive”.

Turning to `Cc1ccccc1/C=C/C1=NCCN1`, the Potency result was “inactive”.

`CC(=O)C(C)=O`: the Potency entry was “inactive”.

Consider `NC(=O)CNCCC(c1ccccc1)c1ccccc1`, for which the Potency entry is “inactive”.

For the molecule `C[C@@]1(C2CCCC2)Cc2cc(OCC(=O)O)c(Cl)c(Cl)c2C1=O`, the Potency result is “inactive”.

Consider `CCCCCCC(=O)OC1CC(C)(C)NC(C)(C)C1`, for which the Potency entry is “inactive”.

As to `Cc1nc2n(c(=O)c1CCN1CCC(c3noc4cc(F)ccc34)CC1)CCCC2O` (stereo not given), the Potency entry was “inactive”.

`CC(=O)O[C@H]1Cc2ccccc2N(C(N)=O)c2ccccc21`: the Potency result was “inactive”.

In the case of `Cc1ccc2c(c1)C(N1CCN(C)CC1)=Nc1cccnc1N2`, the Potency result was “inactive”.

As to `CN(CC[C@@H](Oc1ccc(C(F)(F)F)cc1)c1ccccc1)CC(=O)O`, the Potency result was “inactive”.

For `C[C@H](O)C(=O)C1=Nc2c(nc(N)[nH]c2=O)NC1`, the Potency result was “inactive”.

As to `Cc1cc2c(cc1Cl)N(C(=O)Nc1ccnc3ccccc13)CC2`, the Potency entry was “inactive”.

For `O=[N+]([O-])c1cccc2c(Br)[nH]nc12`, the Potency entry is “inactive”.

Consider `C[C@]12C=CC(=O)C=C1CC[C@@H]1C2=CC[C@]2(C)[C@@H](C(=O)CN3CCN(c4cc(N5CCCC5)nc(N5CCCC5)n4)CC3)CC[C@@H]12`, for which the Potency entry is “inactive”.

For the molecule `CCN(CC)CCOC(=O)c1cc(Cl)c(N)cc1OC`, the Potency entry was “inactive”.

On to `CCN(c1nc(N)c(C(=O)N=C(N)N)nc1Cl)C(C)C`, for which the Potency entry is “inactive”.

On to `O=C(O)/C(=C/c1c(C(=O)O)[nH]c2cc(Cl)cc(Cl)c12)c1ccccc1`, for which the Potency result was “inactive”.

For the molecule `CC1C(=O)N(C)C(=O)c2nc[nH]c21` (stereo not given), the Potency entry is “inactive”.

On to `O=C(O)C1CCCNC1` (stereo not given), for which the Potency entry was “inactive”.

Consider `C#CCn1c(=O)c2c(ncn2C)n(C)c1=O`, for which the Potency entry is “inactive”.

Consider `CC[C@H](NC(=O)c1c(C)c(-c2ccccc2)nc2ccccc12)c1ccccc1`, for which the Potency result was “inactive”.

`CN1CCCC1CCOC(C)(c1ccccc1)c1ccc(Cl)cc1` (stereo not given): the Potency result is “inactive”.

Regarding `CNCCNS(=O)(=O)c1cccc2cnccc12`, the Potency result is “inactive”.

Regarding `N=S(=O)(O)Cc1noc2ccccc12`, the Potency entry was “inactive”.

In the case of `Cn1c(=O)c2[nH]c(-c3ccc(S(=O)(=O)O)cc3)nc2n(C)c1=O`, the Potency entry is “inactive”.

In the case of `CC(C)(C)c1cc(/C=C(\C#N)C(N)=S)cc(C(C)(C)C)c1O`, the Potency result is “inactive”.

As for `C[N+](C)(C)CC=O`, the Potency entry was “inactive”.

With `CN1Cc2sccc2C(c2ccc(O)c(O)c2)C1` (stereo not given), the Potency result was “inactive”.

Take `CC(=O)O[C@H]1CC2(C)[C@@H](C[C@@H](O)[C@H]3[C@@]4(C)CC[C@@H](O)[C@@H](C)[C@@H]4CC[C@@]32C)C1=C(CCC=C(C)C)C(=O)O` (stereo not given in full): the Potency entry is “inactive”.

Take `Fc1ccc(CN(C2=NCCN2)c2c(Cl)cccc2Cl)cc1`: the Potency entry is “inactive”.
